Inconclusive results are not listed. Calls of active or inactive are those of the source. The call rests on the fitted dose curve; in most records, active means well fitted inhibition curve with a large enough effect; inconclusive means small, poorly fitted or top-dose-only effect, or effect the other way, or another doubt; inactive means no such curve, though single readings can be large or run the other way.
Potency means the concentration at half of the fitted maximal effect.

The nature of the test: Confirmation Concentration-Response Assay for lipid storage modulators. Further: nearly all actives have a fitted effect of over 80% in size. The settings on record: Drosophila S3 cells, lipid droplet BODIPY/CellTracker ratio, 18-24 h; series mostly up to 46.1 µM. The text has this: NIH Molecular Libraries Probe Production Centers Network [MLPCN] NIH Chemical Genomics Center [NCGC] MLPCN Grant: 1 R03 MH085686-01 Assay Submitter (PI): Beller, Mathias; Max-Planck-Institut fur Biophysikalische Chemie NCGC Assay Overview: Storing lipids as a reservoir for energy or the anabolism of elementary metabolites is a common feature of probably all cells and is conserved from bacteria to humans. The universal cellular lipid storage organelle is the so-called lipid storage droplet (LD). Although ubiquitous, LDs share a simple structure composed of a hydrophobic core that harbors the storage lipids, which is shielded by a droplet-specific phospholipid monolayer to which proteins are attached. The current model of LD biogenesis involves an incorporation of the lipid core into the membrane leaflets of the endoplasmic reticulum (ER) followed by a subsequent budding-like maturation of a LD, which ultimately pinches off. Once released, LD volume can increase by localized lipogenesis or fusion of existing droplets. Storage lipids are re-mobilized enzymatically by lipase activity. Lipase regulation in the adipocyte is heavily studied and involves multiple components including catecholamine signaling, the LD-associated proteins Perilipin and comparative gene identification-58 (CGI-58) and at least two lipases named hormone sensitive lipase (HSL) and adipocyte triglyceride lipase (ATGL). LD regulation outside of the adipocyte is poorly understood and only few components are known. However, there is an urgent need to learn more about ectopic fat depots as mislocalized storage of lipids, for example in the liver or muscle, is an eminent health problem associated with insulin resistance or the metabolic syndrome. We developed a laser-scanning cytometer assay to enable 1,536-well screening and combined the results of the small molecules screen with an RNAi database based on lipid storage. Exo1 identified in the primary screen (AID 1519) and several analogs were measured in the lipid storage assay as 24-point concentration-response curves to confirm potency and SAR.
We dispensed 4 uL of cells at 1.25 x 10^6 cells/mL into LoBase Aurora COC 1,536-well plates (black walled, clear bottom) with a bottle-valve solenoid-based dispenser (Aurora) to obtain 5,000 cells/well. Triacsin C (Sigma-Aldrich T-4540), an inhibitor of long-chain fatty acyl CoA synthetase that blocks synthesis of triglycerides, was used as a positive control for lipid under-storage. A total of 23 nL of compound solution of different concentrations were transferred to the assay plates using a Kalypsys pin tool equipped with a 1,536-pin array containing 10-nL slotted pins (FP1S10, 0.457-mm diameter, 50.8 mm long; V&P Scientific). One microliter of oleic acid (400 uM) was added, and the plate was lidded with stainless steel rubber gasket lined lids containing pinholes. After 18-24 h incubation at 24 degree Celsius and 95% humidity, 4 uL of the dyes BODIPY 493/503 (Molecular Probes) and the Cell Tracker Red CMTPX dye (Molecular Probes) were added to the wells to stain lipid droplets and enumerate cell number, respectively. Fluorescence was detected by excitation of the fluorophores with a 488-nm laser on an Acumen Explorer (TTP Lab Tech). The total intensity in channel 1 (500-530 nm) reflected lipid droplet accumulation. Cells were detected using channel 3 (575- 640 nm) with 5-um width and 100-um depth filters. The ratio of the total intensity in PMT channel 1 over total intensity of channel 3 was also calculated. Percent activity was computed relative to an internal control (100% inhibited lipid droplet deposition due to the presence of 20 uM Triacsin C), which was added to 32 wells/plate.
For the compound `S=C(Nc1cc(Cl)ccc1Oc1ccccc1)N1CCN(c2ccccn2)CC1`, the Potency was 2500 nM (active). The value for `COC(=O)c1c(-c2c(Cl)cccc2Cl)noc1NC(=O)NN1CCOCC1` was 2500 nM (active). The value for `COc1ccc(/C=C\C(=O)NCc2ccc3[nH]c(C)cc3c2)cc1OC` was 4450 nM (active); that for `Cc1ccc(NC(=O)CN(C)C(=O)Cn2ncc(Cl)c(Cl)c2=O)cc1` was 28100 nM (active). Turning to `COc1ccccc1Nc1nnc(SCC(=O)Nc2nc(-c3ccc(F)cc3)cs2)s1`, the Potency was 705 nM (active).

As to `COc1ccc(-c2nc(C)ncc2N=Nc2ccccc2)cc1`, the Potency was 25000 nM (active). The value for `O=C(NC1CCCc2c1cnn2-c1ccccc1F)c1ccccn1` (stereo not given) was 7.9 nM (active); that for `N#Cc1ccsc1NC(=O)CN1CCN(S(=O)(=O)c2ccccc2C(F)(F)F)CC1` was 1250 nM (active); that for `CCOc1ccc(CCNC(=O)COC(=O)/C=C/c2ccc(C)o2)cc1OCC` was 499 nM (active). With `COc1ccc(CCNC(=O)CSc2nc(O)cc(=O)[nH]2)cc1OC`, the Potency result is “inactive”.

Consider `COc1ccc(CCNC(=O)COc2ccc(S(=O)(=O)NC3CCCCC3)cc2Cl)cc1OC`, for which the Potency was 3970 nM (active). Take `CCOc1ccc2nc(NC(=O)CSc3nc(SC)ns3)sc2c1`: the Potency was 4450 nM (active). The value for `Cc1cc(C)c(Cc2c(C)nc3c(C(=O)NCc4ccco4)cnn3c2C)c(C)c1` was 7050 nM (active); that for `CSCC(=O)NC1CCCc2c1cnn2-c1cc(F)cc(F)c1` (stereo not given) was 2500 nM (active).

As to `COCc1ccc(C(=O)NC2CCCc3c2cnn3-c2cc(C)cc(C)c2)s1` (stereo not given), the Potency was 24.4 nM (active). Take `CN1CCN(C(=O)C2(NC(=O)NCc3ccccc3)CCCCC2)CC1`: the Potency entry is “inactive”.

`COc1nc(Nc2nc3ccccc3c(=O)[nH]2)nc2ccc(C)cc12`: the Potency was 2170 nM (active). For the compound `CCOc1ccc(CCNC(=O)COC(=O)c2ccc3c(c2)OCCO3)cc1OCC`, the Potency was 1410 nM (active). On to `O=C(Nc1ccc(Cl)c(Cl)c1)Nc1ccc(Br)cc1F`, for which the Potency was 8880 nM (active). The value for `Cc1ccc(C(=O)NC2CCCc3c2cnn3-c2ccc(F)cc2F)cn1` (stereo not given) was 3970 nM (active); that for `Nc1c(C(=O)C2CC2)sc2nc(-c3ccccc3)cc(C(F)(F)F)c12` was 1580 nM (active). The value for `CC(=O)Nc1cccc(C(=O)NC2CCCc3c2cnn3-c2ccccc2F)c1` (stereo not given) was 14100 nM (active). The value for `COc1ccc(CCNC(=O)Cn2nnc(-c3ccc(N(C)C)cc3)n2)cc1OC` was 705 nM (active); that for `CC1CCN(C(=O)C2(NC(=O)Nc3cccc(F)c3)CCCCC2)CC1` was 7910 nM (active). For the compound `COc1ccc(/C=C/C(=O)NCCc2ccc(OC)c(OC)c2)cc1`, the Potency is 5600 nM (active).

With `COc1ccc(N=Nc2nc(-c3ccccc3)c(-c3ccccc3)[nH]2)cc1`, the Potency is 2500 nM (active). The value for `CCOc1ccc(CCNC(=O)c2cc3sccc3n2C)cc1OCC` was 705 nM (active); that for `CC(C)N1CCc2c(sc(NC(=O)c3ccc(S(=O)(=O)N4CCCCC4C)cc3)c2C(N)=O)C1` (stereo not given) was “inactive”; that for `Cc1cc(C(=O)O[C@H]2[C@H](C)NS(=O)(=O)[C@H]3C[C@@H]4C=C[C@]23O4)cc([N+](=O)[O-])c1` was “inactive”. On to `CCOc1ccc(CCNC(=O)COC(=O)c2c(C)nn(-c3ccccc3)c2C)cc1OCC`, for which the Potency is 1580 nM (active). `CCOc1ccc(CCNC(=O)CSCc2ccc(C)cc2)cc1OCC`: the Potency entry was “inactive”. The value for `CCC1CCCCN1C(=O)c1cc(COc2ccc3ncccc3c2)on1` (stereo not given) was 4340 nM (active). The value for `CCN1CCN(Cc2ccc(NC(=O)c3ccc(C)c(NC(=O)c4c[nH]c5cc(C(F)(F)F)ccc5c4=O)c3)cc2C(F)(F)F)CC1` was 8880 nM (active); that for `O=C(NCc1ccccc1)NC1(C(=O)N2CCCC2)CCCCC1` was “inactive”; that for `O=C(O[C@H]1[C@H](Cc2ccccc2)NS(=O)(=O)[C@H]2C[C@@H]3C=C[C@]12O3)c1ccc([N+](=O)[O-])cc1` was 28100 nM (active).

On to `CC1CCCCN1c1ccc(N)cc1C(N)=O` (stereo not given), for which the Potency entry is “inactive”. As for `Cn1nc(C(C)(C)C)cc1C(=O)NCc1ccc2c(c1)OCO2`, the Potency was 2500 nM (active). The value for `CNc1cccc2c1C(=O)c1ccccc1C2=O` was 6280 nM (active). The value for `COc1ccc(/C=C(\NC(=O)c2cccs2)C(=O)Nc2ccccc2C)cc1OC` was 177 nM (active); that for `CCOc1ccc(OCC)c(NC(=O)C2CCN(S(=O)(=O)c3c(C)noc3C)CC2)c1` was 996 nM (active).

(Values after PubChem BioAssay AID1569 (National Center for Advancing Translational Sciences (NCATS), 2009).)
